In PubChem BioAssay (NCATS):
Records with an inconclusive call do not appear. Calls of active or inactive are those of the source. Unless noted, calls follow the shape of the dose curve; as a rule, active = well fitted curve in the direction sought with a large enough effect; inconclusive = small, poorly fitted or top-dose-only effect, or another doubt; inactive = no such curve, though single readings can be large; an effect the other way counts as inactive or inconclusive.

How the values were obtained:
[1] = biological target: Cytochrome P450 2C19 (Homo sapiens) (UniProt P33261); assay: qHTS Assay for Inhibitors and Substrates of Cytochrome P450 2C19 (AID 899); conditions: recombinant CYP2C19, luciferin-H EGE luminescence; also: potency is read from the fitted curve at half-maximal effect; nearly all actives have a fitted effect of over 60% in size
Procedure, shortened: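 Reactions contain 5nM enzyme, 10uM Luciferin-H EGE (KM) and 50mM KPO4; compound preincubates 10 min at 37C, NADPH regeneration starts turnover for 60 min. Luminescence after detection reagent gives activity.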

[2] = qHTS Assay for Identification of Small Molecule Agonists for Thrombopoietin (TPO) Signaling Pathway (AID 917); conditions: TPO signaling pathway reporter cells, agonist qHTS, stimulated with TPO at its EC50; series mostly up to 38.5 µM; also: % is scaled to controls: 0 for no effect and ±100 for the full control effect
Procedure, shortened: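 Human TPO receptor–transfected Ba/F3 cells (murine, IL-3-dependent) in IL-3-deficient medium; compounds plus TPO at EC50, 26 pM final; 24 hrs, 37 C; GpIIb-luciferase luminescence after 10 min RT detection.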

[3] = biological target: Muscarinic acetylcholine receptor M1 (Rattus norvegicus) (UniProt P08482); assay: qHTS Assay for Antagonists of Acetylcholine Muscarinic M1 Receptor: Measurement of IP-One Response (AID 944); conditions: CHO-M1 cells, IP-One HTRF, antagonist mode; series mostly up to 46.1 µM; also: nearly all actives have a fitted effect of over 75% in size; also: potency is read from the fitted curve at half-maximal effect
Procedure, shortened: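 Antagonist mode with rat M1 receptor transfected into CHO cells. Compound is added first for 10 min, carbachol at its EC80 follows for 30 min, and lysis reagents then allow TR-FRET detection of accumulated IP1.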

[4] = biological target: Pyruvate kinase (Leishmania mexicana) (UniProt Q27686); assay: qHTS Validation Assay for Inhibitors of Leishmania Mexicana Pyruvate Kinase (AID 945);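 also: 0% = DMSO only neutral control wells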; conditions: purified L. mexicana pyruvate kinase, enzyme activity, E451W mutant enzyme; series mostly up to 57.5 µM
Procedure, shortened: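 An endpoint luciferase assay: 0.2 nM LmPYK E451W turns over 0.5 mM PEP with 0.1 mM ADP for 1 h at room temperature, pH 7.2, before PKLight addition. Values are normalized to DMSO-only wells.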

[5] = biological target: Pyruvate kinase PKM (Homo sapiens) (UniProt P14618); assay: qHTS Assay for Activators of Human Muscle Pyruvate Kinase (AID 954; active = well fitted curve in the direction sought with a large enough effect, not every such curve was filed as active;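 also: 0% = uninhibited enzyme and -100% = no enzyme or full thiadiazolimine inhibition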); conditions: purified human muscle pyruvate kinase, luciferase-coupled luminescence, 1 h; series mostly up to 57.5 µM
Procedure, shortened: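 Screening used highly purified human pyruvate kinase M2 under submaximal activity, with PEP at its Km and ADP below Km. After an hour at room temperature, ATP was read by luciferase luminescence.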

[6] = Confirmation and Secondary Assay for Modulators of Hemoglobin Beta Chain Splicing at IVS2 654 locus (AID 910); conditions: HeLa EGFP-654 splicing reporter, GFP fluorescence, 48 h; series mostly up to 46.1 µM;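 also: HeLa cells stably carrying EGFP split by mutant beta-globin IVS2-654 intron; per-well total GFP intensity by laser scanning cytometry after 2-day treatment; % of control where 0% means no effect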
Procedure, shortened: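 Readout: per-well total peak green fluorescence (488 nm ex, 500–520 nm em) from objects 5–250 µm, reflecting correct splicing of an EGFP-654 reporter. Compounds were applied for 2 days at 37 °C to overnight-plated HeLa EGFP-654 cells; controls were DMSO and 500 nM IVS2-654 PNA.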

[7] = Confirmation and Secondary Assay for Modulators of Hemoglobin Beta Chain Splicing at IVS2 705 locus (AID 930); conditions: HeLa EGFP-705 splicing reporter, GFP fluorescence, 48 h; series mostly up to 46.1 µM;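 also: HeLa cells stably expressing the EGFP-705 splicing reporter; GFP fluorescence per well restored by corrected splicing of the IVS2-705 intron in EGFP; % of control where 0% means no effect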
Procedure, shortened: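 Per-well GFP, captured at 1 x 8 µm resolution with 488 nm excitation, served as the read-out for HeLa EGFP-705 cells incubated 2 days with test compound versus DMSO.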

[8] = biological target: Muscarinic acetylcholine receptor M1 (Rattus norvegicus) (UniProt P08482); assay: qHTS Assay for Antagonists of Acetylcholine Muscarinic M1 Receptor: Kinetic Measurement of Intracellular Calcium Response (AID 943); conditions: M1-expressing cells, kinetic intracellular calcium fluorescence; series mostly up to 35.3 µM;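 also: Fluo-4 calcium signal as peak divided by basal fluorescence over 4 min; nearly all actives have a fitted effect of over 75% in size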
Procedure, shortened: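 Antagonism is measured as inhibition of the carbachol-evoked calcium rise in CHO cells transfected with rat M1. Cells are dye-loaded, exposed to compound for 10 min, then stimulated with 100 nM carbachol (EC80).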

[9] = qHTS Assay for Identification of Small Molecule Agonists for Hypoxia Response Element Signaling Pathway (AID 914; active = well fitted activation curve with a large enough effect in the signal ratio, with a control signal flat, not every such curve was filed as active; the % refers to the signal ratio; also: potency is read from the fitted curve at half-maximal effect; as to activation: % of control where 0% means no effect); conditions: ME-180 (cervical carcinoma) HRE-bla reporter, beta-lactamase ratio, CoCl2, 17 h; activation: stronger effect = higher value
Procedure, shortened: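 In Opti-MEM containing 0.5% dialyzed FBS and 10 mM HEPES, ME-180 HRE-bla cells received a compound titration and EC50 CoCl2. They were incubated 17 hours, then CCF4-loaded 2.5 hours at room temperature before ratio reading.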

[10] = Cell Viability - LYMP2-001 (AID 921); conditions: LYMP2-001 lymphoblastoid cell viability; series mostly up to 92.2 µM;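 also: cells exposed to compound for 24 h at 37 °C; 0% = DMSO only and full inhibition = tetraoctylammonium bromide control wells; nearly all actives have a fitted effect of over 70% in size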
Procedure, shortened: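 A lymphoblastoid cell line of human origin was treated with library compounds across a concentration series for 24 hours, and viable cell number was estimated from ATP-driven luciferase light output. Hill modeling gave AC50.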

[11] = MultiTox-Fluor Cytotoxicity Assay - LYMP1-001 - Live Cells (AID 947); conditions: LYMP1-001 lymphoblastoid cells, live-cell protease fluorescence viability; series mostly up to 92.2 µM;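 also: 0% = DMSO only and full inhibition = tetraoctylammonium bromide control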
[12] = Cell Viability - LYMP1-002 - Assay at 16 hr (AID 948); conditions: LYMP1-002 lymphoblastoid cell viability; series mostly up to 92.2 µM;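 also: 0% = DMSO alone and full effect = 92 µM tetraoctylammonium bromide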
Procedure, shortened: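 In this qHTS, lymphoblastoid LYMP1-002 cells (human) receive compounds for 16 hr at 37 C. Viability is taken from CellTiter-Glo ATP luminescence, and AC50 derives from standard Hill fits.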

[13] = MultiTox-Fluor Cytotoxicity Assay - LYMP1-002 - Live Cells (AID 955); conditions: LYMP1-002 lymphoblastoid live-cell protease fluorescence viability; series mostly up to 46.1 µM;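 also: cells exposed to compound for 16 hours; % is scaled to controls: 0 for no effect and ±100 for the full control effect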
Procedure, shortened: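 Cells were seeded at 2500 per well and incubated 5 hr. Compounds were then added for 16 hr at 37 C, followed by MultiTox-Fluor reagent for 60 min at room temperature and fluorescence reading of viable-cell protease signal.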

[14] = MultiTox-Fluor Cytotoxicity Assay - LYMP1-003 - Dead Cells (AID 961); conditions: LYMP1-003 lymphoblastoid cells, dead-cell protease fluorescence; series mostly up to 92.2 µM;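 also: cells exposed to compound for 16 h at 37 °C; nearly all actives have a fitted effect of over 70% in size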; also: potency is read from the fitted curve at half-maximal effect
Procedure, shortened: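 Acute toxicity is scored as increased dead-cell protease activity in human lymphoblastoid LYMP1-003 cells after 16 h compound exposure in complete culture medium. Activity is normalized to DMSO basal and 15 uM tetraoctylammonium bromide as full response.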

[15] = MultiTox-Fluor Cytotoxicity Assay - LYMP1-003 - Live Cells (AID 962); conditions: LYMP1-003 lymphoblastoid cells, MultiTox-Fluor live-cell protease fluorescence; series mostly up to 92.2 µM;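 also: cells exposed to compound for 16 hours at 37 °C; 0% = DMSO only and full loss = 92 µM tetraoctylammonium bromide; cytotoxic hits lower the live-cell protease signal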
Procedure, shortened: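 Acute cytotoxicity is scored as a drop in live-cell protease activity in human lymphoblastoid LYMP1-003 cells after 16 hr compound exposure at 37 C. AC50 values come from Hill-equation modelling of concentration-response data.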

[16] = Cell Viability - LYMP1-003 - Assay at 24 hr (AID 963); conditions: LYMP1-003 lymphoblastoid cell viability; series mostly up to 92.2 µM;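 also: plate controls were DMSO only for no effect and tetraoctylammonium bromide positive control for full effect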
Procedure, shortened: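 Cytotoxicity is scored as a concentration-dependent fall in ATP-linked luciferase signal in human lymphoblastoid LYMP1-003 cells treated 24 hr at 37 C in complete culture medium.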

[17] = Cell Viability - LYMP1-003 - Assay at 40 hr (AID 964); conditions: LYMP1-003 lymphoblastoid viability; series mostly up to 92.2 µM; also: % is scaled to controls: 0 for no effect and ±100 for the full control effect; nearly all actives have a fitted effect of over 60% in size
Procedure, shortened: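 Luminescent ATP signal (CellTiter-Glo) served as the viability read-out after 40 hr compound treatment of human lymphoblastoid LYMP1-003 cells at 37 C. Decreases in ATP were fitted with the Hill equation to give AC50.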

[18] = Cell Viability - LYMP2-003 (AID 965); conditions: LYMP2-003 lymphoblastoid cell viability; series mostly up to 92.2 µM;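 also: cells exposed to compounds for 24 h before reading; 0% = DMSO only and full effect = 92 µM tetraoctylammonium bromide; nearly all actives have a fitted effect of over 50% in size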
Procedure, shortened: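 qHTS, human lymphoblastoid line, 2500 cells/well, complete medium. 24 h drug, 37 C. ATP-based luminescent readout; Hill-fit AC50.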

[19] = qHTS Assay for Identification of Small Molecule Antagonists for Thrombopoietin (TPO) Signaling Pathway (AID 918); conditions: TPO-dependent cell signaling reporter, antagonist mode; also: potency is read from the fitted curve at half-maximal effect; nearly all actives have a fitted effect of over 60% in size
Procedure, shortened: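 Inhibitors of TPO signaling are sought by stimulating IL-3-starved murine Ba/F3 cells (human TPO receptor, Glycoprotein IIb-driven luciferase) with TPO at its EC50 of 26 pM alongside compound. After 24 hrs at 37 C, reporter luminescence is measured.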

[20] = MultiTox-Fluor Cytotoxicity Assay - LYMP1-002 - Dead Cells (AID 960); conditions: LYMP1-002 lymphoblastoid cells, dead-cell protease fluorescence; series mostly up to 46.1 µM;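 also: cells exposed to compound for 16 h at 37 °C; 0% = DMSO and 100% = tetraoctylammonium bromide; nearly all actives have a fitted effect of over 60% in size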
Procedure, shortened: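 Cells were plated, rested 5 hr, then treated with compound dilution series for 16 hr at 37 C. After adding substrate reagent and 60 min at room temperature, dead-cell protease fluorescence gave concentration-response curves fitted by the Hill equation.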

Sequence of Pyruvate kinase PKM (Homo sapiens) (P14618 whole entry, looked up): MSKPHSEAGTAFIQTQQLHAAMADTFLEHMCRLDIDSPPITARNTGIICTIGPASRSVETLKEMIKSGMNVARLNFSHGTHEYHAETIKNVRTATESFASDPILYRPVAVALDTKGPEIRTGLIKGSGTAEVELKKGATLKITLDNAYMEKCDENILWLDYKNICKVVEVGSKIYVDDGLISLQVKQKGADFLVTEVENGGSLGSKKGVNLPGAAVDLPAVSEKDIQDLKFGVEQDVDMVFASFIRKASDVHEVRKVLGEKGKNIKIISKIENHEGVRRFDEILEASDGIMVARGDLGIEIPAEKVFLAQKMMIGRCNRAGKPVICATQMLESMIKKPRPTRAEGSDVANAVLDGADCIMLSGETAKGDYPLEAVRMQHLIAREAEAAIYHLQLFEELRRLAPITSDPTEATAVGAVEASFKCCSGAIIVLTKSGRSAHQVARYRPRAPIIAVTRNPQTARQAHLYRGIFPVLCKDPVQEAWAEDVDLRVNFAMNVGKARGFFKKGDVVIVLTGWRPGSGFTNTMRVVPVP
Sequence of Muscarinic acetylcholine receptor M1 (Rattus norvegicus) (P08482 whole entry, looked up): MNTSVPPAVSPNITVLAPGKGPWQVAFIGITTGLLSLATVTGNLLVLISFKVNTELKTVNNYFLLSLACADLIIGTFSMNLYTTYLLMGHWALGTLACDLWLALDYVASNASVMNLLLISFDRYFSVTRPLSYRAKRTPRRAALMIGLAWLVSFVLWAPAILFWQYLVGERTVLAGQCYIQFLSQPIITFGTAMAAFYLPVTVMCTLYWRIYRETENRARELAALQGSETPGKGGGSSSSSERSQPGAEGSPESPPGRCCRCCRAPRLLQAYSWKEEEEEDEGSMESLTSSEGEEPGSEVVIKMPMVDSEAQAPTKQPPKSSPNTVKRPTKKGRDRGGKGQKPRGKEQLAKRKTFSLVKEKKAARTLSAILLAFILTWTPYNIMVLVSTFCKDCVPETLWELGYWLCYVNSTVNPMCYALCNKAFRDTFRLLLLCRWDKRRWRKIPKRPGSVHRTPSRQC
Sequence of Pyruvate kinase (Leishmania mexicana) (Q27686 2-499 E452W): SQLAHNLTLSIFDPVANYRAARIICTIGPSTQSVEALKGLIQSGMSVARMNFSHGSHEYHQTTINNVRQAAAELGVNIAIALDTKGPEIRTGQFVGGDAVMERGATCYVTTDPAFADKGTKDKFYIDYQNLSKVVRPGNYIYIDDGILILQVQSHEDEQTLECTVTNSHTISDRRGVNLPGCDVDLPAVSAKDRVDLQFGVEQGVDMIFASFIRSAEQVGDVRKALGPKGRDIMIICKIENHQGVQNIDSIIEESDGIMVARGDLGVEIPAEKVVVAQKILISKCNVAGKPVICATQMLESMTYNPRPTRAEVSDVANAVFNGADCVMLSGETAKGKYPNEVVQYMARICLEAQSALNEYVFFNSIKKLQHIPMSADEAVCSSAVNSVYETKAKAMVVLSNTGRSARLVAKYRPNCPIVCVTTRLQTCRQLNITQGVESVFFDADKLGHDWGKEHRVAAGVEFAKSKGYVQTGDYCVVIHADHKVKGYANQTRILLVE
Sequence of Cytochrome P450 2C19 (Homo sapiens) (P33261 whole entry, looked up): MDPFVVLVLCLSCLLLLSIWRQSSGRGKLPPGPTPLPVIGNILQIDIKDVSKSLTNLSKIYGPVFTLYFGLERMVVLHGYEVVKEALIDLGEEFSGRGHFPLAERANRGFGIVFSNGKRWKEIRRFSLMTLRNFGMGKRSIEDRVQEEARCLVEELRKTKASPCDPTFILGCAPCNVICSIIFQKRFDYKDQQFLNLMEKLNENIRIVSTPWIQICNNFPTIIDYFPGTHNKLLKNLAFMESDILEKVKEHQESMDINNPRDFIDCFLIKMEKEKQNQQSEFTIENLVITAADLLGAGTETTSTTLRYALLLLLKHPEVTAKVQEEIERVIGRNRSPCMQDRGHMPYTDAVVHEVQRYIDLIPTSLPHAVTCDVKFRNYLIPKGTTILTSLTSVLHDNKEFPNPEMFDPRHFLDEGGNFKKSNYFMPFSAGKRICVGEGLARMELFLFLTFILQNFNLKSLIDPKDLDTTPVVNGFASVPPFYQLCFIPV

CN(C)CCC[C@@]1(c2ccc(F)cc2)OCc2cc(C#N)ccc21
inactive: outcome [2] | outcome [4] | outcome [5]
active: Potency [1] 3.16 µM | Potency [3] 10 µM

c1ccc(CC2=NCCN2)cc1
inactive: outcome [6] | outcome [7]

OCCOCCN1CCN(C2=Nc3ccccc3Sc3ccccc32)CC1
inactive: outcome [6] | outcome [7]

COc1cc(C(=O)NCc2ccc(OCCN(C)C)cc2)cc(OC)c1OC
inactive: outcome [6] | outcome [7]

NS(=O)(=O)Cc1noc2ccccc12
inactive: outcome [2] | outcome [8] | Potency [3] | outcome [4] | outcome [5]

CCc1cc(Cl)c(OC)c(C(=O)NC[C@@H]2CCCN2CC)c1O
active: Potency [9] 10 µM

C=C[C@H]1CN2CC[C@H]1C[C@@H]2[C@@H](O)c1ccnc2ccc(OC)cc12
inactive: outcome [10] | outcome [11] | outcome [12] | outcome [13] | Potency [14] | outcome [15] | outcome [16] | outcome [17] | outcome [18]

CN1CCC[C@@H]1CCO[C@](C)(c1ccccc1)c1ccc(Cl)cc1
active: Potency [19] 10 µM
inactive: outcome [4] | outcome [5]

CC(=O)Nc1ccc(S(=O)(=O)Nc2ccc([N+](=O)[O-])cc2)cc1
inactive: outcome [6] | outcome [7]

Cc1cc(-c2ccccc2)nnc1NCCN1CCOCC1
inactive: outcome [6] | outcome [7]

CN(C)C(=O)Nc1ccc(Cl)c(Cl)c1
inactive: outcome [6] | outcome [7]

O=C(O)CCC(=O)Nc1ccc(S(=O)(=O)Nc2nccs2)cc1
inactive: outcome [6] | outcome [7]

CC[N+](C)(CC)CCOC(=O)C(O)(c1ccccc1)C1CCCCC1 (stereo not drawn)
inactive: activation [9] 1.14%

C/C=C/c1ccc(O)c(OC)c1
inactive: outcome [10] | outcome [11] | outcome [12] | outcome [13] | outcome [20] | Potency [14] | outcome [15] | outcome [16] | outcome [17] | outcome [18]

CCN(CC)CCOc1ccc2c(c1)C(=O)c1cc(OCCN(CC)CC)ccc1-2
inactive: outcome [6] | outcome [7]

CN(C)CCOC(=O)C(c1ccccc1)C1(O)CCCC1 (stereo not drawn)
inactive: outcome [6] | outcome [7]

CC(C)(C)NC[C@H](O)COc1nsnc1N1CCOCC1
inactive: outcome [2] | Potency [3] | outcome [4] | outcome [5]

Nc1ccc(C(=O)NCC(=O)O)cc1
inactive: outcome [6] | outcome [7]

OC[C@H]1O[C@@H]2O[C@H]3[C@H](O)[C@@H](O)[C@@H](O[C@H]4[C@H](O)[C@@H](O)[C@@H](O[C@H]5[C@H](O)[C@@H](O)[C@@H](O[C@H]6[C@H](O)[C@@H](O)[C@@H](O[C@H]7[C@H](O)[C@@H](O)[C@@H](O[C@H]8[C@H](O)[C@@H](O)[C@@H](O[C@H]1[C@H](O)[C@H]2O)O[C@@H]8CO)O[C@@H]7CO)O[C@@H]6CO)O[C@@H]5CO)O[C@@H]4CO)O[C@@H]3CO
inactive: outcome [10] | outcome [11] | outcome [12] | outcome [13] | outcome [20] | Potency [14] | outcome [15] | outcome [16] | outcome [17] | outcome [18]

Oc1c(Cl)cc(Cl)c(Cl)c1Cc1c(O)c(Cl)cc(Cl)c1Cl
inactive: outcome [6] | outcome [7] | outcome [12] | outcome [16]
active: Potency [14] 50.1 µM

Nc1ccc(S(=O)(=O)Nc2cnc3ccccc3n2)cc1
inactive: outcome [6] | outcome [7]

CCC(Cc1c(I)cc(I)c(N)c1I)C(=O)O (stereo not drawn)
inactive: outcome [6] | outcome [7]

NC(N)=NCc1cccc(I)c1
inactive: outcome [8] | Potency [3] | outcome [4] | outcome [5]

CCN1CCCC(OC(=O)C(c2ccccc2)c2ccccc2)C1 (stereo not drawn)
inactive: outcome [6] | outcome [7]

CCOC(=O)c1ccc(N)cc1
inactive: outcome [6] | outcome [7]

COC(=O)C(c1ccccc1Cl)N1CCc2sccc2C1 (stereo not drawn)
inactive: outcome [6] | outcome [7]

CN=C(N)NCCC[C@H](N)C(=O)O
inactive: outcome [2] | outcome [8] | Potency [3] | outcome [4] | outcome [5]

COc1cc([C@H]2Oc3cc([C@H]4Oc5cc(O)cc(O)c5C(=O)[C@@H]4O)ccc3O[C@@H]2CO)ccc1O
inactive: outcome [10] | outcome [11] | outcome [12] | outcome [13] | outcome [20] | Potency [14] | outcome [15] | outcome [16] | outcome [17] | outcome [18]

CC(C)NCC(O)c1ccc2ccccc2c1 (stereo not drawn)
inactive: outcome [6] | outcome [7]

O=C1C(=O)c2ccccc2C(O)=C1C1CCC(c2ccc(Cl)cc2)CC1 (stereo not drawn)
inactive: outcome [6] | outcome [7]

COc1cc(NS(=O)(=O)c2ccc(N)cc2)ncn1
inactive: outcome [6] | outcome [7]

CC(=O)NO
inactive: outcome [6] | outcome [7]

CCCCC(CC)COC(=O)c1ccc(N(C)C)cc1 (stereo not drawn)
inactive: outcome [10] | outcome [11] | outcome [12] | outcome [13] | Potency [14] | outcome [15] | outcome [16] | outcome [17] | outcome [18]

CCOc1ccccc1C(N)=O
inactive: outcome [10] | outcome [11] | outcome [12] | outcome [13] | outcome [20] | Potency [14] | outcome [15] | outcome [16] | outcome [17] | outcome [18]

NCCNc1cccc2ccccc12
inactive: outcome [11] | outcome [12] | outcome [13] | outcome [20] | Potency [14] | outcome [15] | outcome [16] | outcome [17] | outcome [18]
